Measured values taken from PubChem BioAssay AID1159580 (chemical genetic matrix, 2015).
Values joined by “and” are separate entries in the source; they are usually repeats but may differ in a detail not shown here. Equal entries are not always repeated. Among all 5,500 compounds or so, about 2,000 (36%) were called active. About 18% were inconclusive and are not listed. Cut-off read from the data, not from the text of the source: active = normalized growth mostly below about 0.91 (no sharp cut-off); inconclusive = no clear call, values can overlap the other calls; inactive = mostly above about 0.92. This is one part of the list.

Test: chemical genetic growth profiling, strain panel (AID 1159580);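 note: tested at 20 µM; growth read once vehicle control cultures reached saturation at 30 °C; 1 = growth at the plate median or of vehicle wells; lower values mean less growth of the strain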
Settings: growth OD
[1] = S. cerevisiae deletion strains, locus YAL013W, strain DEP1, stronger effect = lower value
[2] = S. cerevisiae deletion strains, locus YBR229C, strain ROT2, stronger effect = lower value
[3] = S. cerevisiae deletion strains, locus YDL101C, strain DUN1, stronger effect = lower value
[4] = S. cerevisiae deletion strains, locus YEL061C, strain CIN8, stronger effect = lower value
[5] = S. cerevisiae deletion strains, locus YGR078C, strain PAC10, stronger effect = lower value
[6] = S. cerevisiae deletion strains, locus YHR030C, strain SLT2, stronger effect = lower value
[7] = S. cerevisiae deletion strains, locus YHR087W, strain rtc3, stronger effect = lower value
[8] = S. cerevisiae deletion strains, locus YJL187C, strain SWE1, stronger effect = lower value
[9] = S. cerevisiae deletion strains, locus YJR043C, strain POL32, stronger effect = lower value
[10] = S. cerevisiae deletion strains, locus YJR075W, strain HOC1, stronger effect = lower value
[11] = S. cerevisiae deletion strains, locus YLR039C, strain RIC1, stronger effect = lower value
[12] = S. cerevisiae deletion strains, locus YLR058C, strain SHM2 (second series), stronger effect = lower value
[13] = S. cerevisiae deletion strains, locus YLR085C, strain ARP6, stronger effect = lower value
[14] = S. cerevisiae deletion strains, locus YLR262C, strain YPT6, stronger effect = lower value
[15] = S. cerevisiae deletion strains, locus YML094W, strain GIM5, stronger effect = lower value
[16] = S. cerevisiae deletion strains, locus YMR219W, strain ESC1, stronger effect = lower value
[17] = S. cerevisiae deletion strains, locus YMR263W, strain SAP30, stronger effect = lower value
[18] = S. cerevisiae deletion strains, locus YNL153C, strain GIM3, stronger effect = lower value
[19] = S. cerevisiae deletion strains, locus YNL298W, strain CLA4 (second series), stronger effect = lower value
[20] = S. cerevisiae deletion strains, locus YNL322C, strain KRE1, stronger effect = lower value
[21] = S. cerevisiae deletion strains, locus YNR030W, strain Alg12, stronger effect = lower value
[22] = S. cerevisiae deletion strains, locus YOL006C, strain TOP1, stronger effect = lower value
[23] = S. cerevisiae deletion strains, locus YPL055C, strain LGE1, stronger effect = lower value
[24] = S. cerevisiae deletion strains, locus YPL241C, strain CIN2, stronger effect = lower value
[25] = S. cerevisiae deletion strains, locus YPR135W, strain CTF4, stronger effect = lower value
[26] = S. cerevisiae strains, strain wild type, stronger effect = lower value
[27] = S. cerevisiae deletion strains, locus YAR019C, strain CDC15, stronger effect = lower value
[28] = S. cerevisiae deletion strains, locus YBL105C, strain PKC1, stronger effect = lower value
[29] = S. cerevisiae deletion strains, locus YBR135W, strain CKS1, stronger effect = lower value
[30] = S. cerevisiae deletion strains, locus YBR136W, strain MEC1, stronger effect = lower value
[31] = S. cerevisiae deletion strains, locus YBR160W, strain CDC28, stronger effect = lower value
[32] = S. cerevisiae deletion strains, locus YDL017W, strain CDC7, stronger effect = lower value
[33] = S. cerevisiae deletion strains, locus YDL028C, strain MPS1, stronger effect = lower value
[34] = S. cerevisiae deletion strains, locus YDL108W, strain KIN28, stronger effect = lower value
[35] = S. cerevisiae deletion strains, locus YDL132W, strain cdc53, stronger effect = lower value
[36] = S. cerevisiae deletion strains, locus YDL214C, strain PRR2, stronger effect = lower value
[37] = S. cerevisiae deletion strains, locus YDR052C, strain DBF4, stronger effect = lower value
[38] = S. cerevisiae deletion strains, locus YDR054C, strain cdc34, stronger effect = lower value
[39] = S. cerevisiae deletion strains, locus YDR226W, strain ADK1, stronger effect = lower value
[40] = S. cerevisiae deletion strains, locus YDR477W, strain SNF1, stronger effect = lower value
[41] = S. cerevisiae deletion strains, locus YER123W, strain YCK3, stronger effect = lower value
[42] = S. cerevisiae deletion strains, locus YER133W, strain GLC7, stronger effect = lower value
[43] = S. cerevisiae deletion strains, locus YFL009W, strain cdc4, stronger effect = lower value
[44] = S. cerevisiae deletion strains, locus YFL029C, strain CAK1, stronger effect = lower value
[45] = S. cerevisiae deletion strains, locus YFR003C, strain YPI1, stronger effect = lower value
[46] = S. cerevisiae deletion strains, locus YFR019W, strain FAB1, stronger effect = lower value
[47] = S. cerevisiae deletion strains, locus YFR028C, strain CDC14, stronger effect = lower value
[48] = S. cerevisiae deletion strains, locus YGR040W, strain KSS1, stronger effect = lower value
[49] = S. cerevisiae deletion strains, locus YGR052W, strain FMP48, stronger effect = lower value
[50] = S. cerevisiae deletion strains, locus YGR092W, strain DBF2, stronger effect = lower value
[51] = S. cerevisiae deletion strains, locus YHR079C, strain IRE1, stronger effect = lower value
[52] = S. cerevisiae deletion strains, locus YHR082C, strain KSP1, stronger effect = lower value
[53] = S. cerevisiae deletion strains, locus YHR205W, strain SCH9, stronger effect = lower value
[54] = S. cerevisiae deletion strains, locus YIL147C, strain SLN1, stronger effect = lower value
[55] = S. cerevisiae deletion strains, locus YJL095W, strain BCK1, stronger effect = lower value
[56] = S. cerevisiae deletion strains, locus YJL128C, strain PBS2, stronger effect = lower value
[57] = S. cerevisiae deletion strains, locus YJL157C, strain FAR1, stronger effect = lower value
[58] = S. cerevisiae deletion strains, locus YJR016C, strain ILV3, stronger effect = lower value
[59] = S. cerevisiae deletion strains, locus YJR066W, strain TOR1 (second series), stronger effect = lower value
[60] = S. cerevisiae deletion strains, locus YJR066W, strain TOR1, stronger effect = lower value
[61] = S. cerevisiae deletion strains, locus YKL048C, strain ELM1, stronger effect = lower value
[62] = S. cerevisiae deletion strains, locus YKL067W, strain YNK1, stronger effect = lower value
[63] = S. cerevisiae deletion strains, locus YKL101W, strain HSL1, stronger effect = lower value
[64] = S. cerevisiae deletion strains, locus YKL193C, strain SDS22, stronger effect = lower value
[65] = S. cerevisiae deletion strains, locus YKL203C, strain TOR2, stronger effect = lower value
[66] = S. cerevisiae deletion strains, locus YLR113W, strain HOG1, stronger effect = lower value
[67] = S. cerevisiae deletion strains, locus YLR133W, strain CKI1, stronger effect = lower value
[68] = S. cerevisiae deletion strains, locus YLR403W, strain SFP1, stronger effect = lower value
[69] = S. cerevisiae deletion strains, locus YML070W, strain DAK1, stronger effect = lower value
[70] = S. cerevisiae deletion strains, locus YMR001C, strain CDC5, stronger effect = lower value
[71] = S. cerevisiae deletion strains, locus YMR205C, strain PFK2 (second series), stronger effect = lower value
[72] = S. cerevisiae deletion strains, locus YMR277W, strain FCP1, stronger effect = lower value
[73] = S. cerevisiae deletion strains, locus YNL006W, strain LST8, stronger effect = lower value
[74] = S. cerevisiae deletion strains, locus YNL020C, strain ARK1, stronger effect = lower value
[75] = S. cerevisiae deletion strains, locus YNL161W, strain CBK1, stronger effect = lower value
[76] = S. cerevisiae deletion strains, locus YNL183C, strain NPR1, stronger effect = lower value
[77] = S. cerevisiae deletion strains, locus YNL207W, strain RIO2, stronger effect = lower value
[78] = S. cerevisiae deletion strains, locus YNL222W, strain SSU72, stronger effect = lower value
[79] = S. cerevisiae deletion strains, locus YNL307C, strain MCK1 (second series), stronger effect = lower value
[80] = S. cerevisiae deletion strains, locus YOL078W, strain AVO1, stronger effect = lower value
[81] = S. cerevisiae deletion strains, locus YOL136C, strain PFK27, stronger effect = lower value
[82] = S. cerevisiae deletion strains, locus YOR061W, strain CKA2, stronger effect = lower value
[83] = S. cerevisiae deletion strains, locus YOR119C, strain RIO1, stronger effect = lower value
[84] = S. cerevisiae deletion strains, locus YOR231W, strain MKK1, stronger effect = lower value
[85] = S. cerevisiae deletion strains, locus YOR329C, strain SCD5, stronger effect = lower value
[86] = S. cerevisiae deletion strains, locus YPL031C, strain PHO85, stronger effect = lower value
[87] = S. cerevisiae deletion strains, locus YPL153C, strain RAD53, stronger effect = lower value
[88] = S. cerevisiae deletion strains, locus YPL204W, strain HRR25, stronger effect = lower value
[89] = S. cerevisiae deletion strains, locus YPL209C, strain IPL1, stronger effect = lower value
[90] = S. cerevisiae deletion strains, locus YPL256C, strain CLN2, stronger effect = lower value
[91] = S. cerevisiae deletion strains, locus YPR025C, strain CCL1, stronger effect = lower value
[92] = S. cerevisiae deletion strains, locus YPR106W, strain ISR1, stronger effect = lower value
[93] = S. cerevisiae deletion strains, locus YPR111W, strain DBF20, stronger effect = lower value
[94] = S. cerevisiae deletion strains, strain NNK1, stronger effect = lower value
[95] = S. cerevisiae deletion strains, strain TSCII, stronger effect = lower value

Measured: normalized growth

CC(=O)N/C(=C/c1ccc2c(c1)OCO2)C(=O)O
inactive: [1] 1.01 | [2] 1 | S. cerevisiae deletion strains, locus YCL061C, strain MRC1, stronger effect = lower value 1.02 | [3] 1 | S. cerevisiae deletion strains, locus YDR150W, strain NUM1, stronger effect = lower value 0.915 | [4] 1.02 | [5] 1 | S. cerevisiae deletion strains, locus YGR229C, strain SMI1, stronger effect = lower value 1.02 | [6] 1.06 | [7] 1 | [8] 1.01 | [9] 1.01 | [10] 1.02 | S. cerevisiae deletion strains, locus YKL190W, strain CNB1, stronger effect = lower value 1.01 | [11] 1.07 | [12] 1.01 | [13] 1.02 | [14] 1.07 | [15] 1.01 | [16] 1 | [17] 1.01 | [18] 1.01 | [19] 1.01 | [20] 1 | [21] 1.01 | [22] 1.04 | [23] 0.87 | [24] 1 | [25] 0.998 | [26] 1.02

CCOc1ccc(/C=C(\C)[N+](=O)[O-])cc1OC
active: [1] 0.525 | [2] 0.25 | [3] 0.426 | S. cerevisiae deletion strains, locus YDL134C, strain PPH21, stronger effect = lower value 0.106 | [36] 0.471 | [40] 0.516 | [4] 0.22 | [41] 0.232 | [42] 0.482 | [46] 0.284 | [48] 0.478 | [49] 0.382 | [5] 0.437 | [50] 0.226 | [6] 0.0845 and 0.197 | [51] 0.313 | [52] 0.429 | [7] 0.401 | [53] 0.57 | [55] 0.269 | [57] 0.46 | [8] 0.434 | [9] 0.602 | [59] 0.126 | [60] 0.257 | [10] 0.178 | [61] 0.534 | [62] 0.458 | [63] 0.393 | [65] 0.489 | [11] 0.285 | [12] 0.651 | [13] 0.163 | [66] 0.203 | [67] 0.547 | [14] 0.283 | [68] 0.497 | [69] 0.295 | [15] 0.145 | [71] 0.554 | [16] 0.285 | [17] 0.463 | [74] 0.528 | [18] 0.171 | [76] 0.359 | [19] 0.204 | [79] 0.364 | [20] 0.873 | [21] 0.0808 | [22] 0.0719 | [81] 0.374 | [82] 0.571 | [83] 0.444 | [84] 0.289 | [86] 0.409 | [23] 0.86 | [87] 0.318 | [88] 0.431 | [24] 0.0938 | [90] 0.266 | [25] 0.233 | [26] 0.0825
inactive: [27] 0.976 | [28] 0.975 | [29] 0.97 | [30] 0.973 | [31] 0.971 | [32] 0.97 | [33] 0.973 | [34] 0.979 | [35] 0.991 | [37] 0.984 | [38] 0.978 | [39] 0.97 | [43] 0.98 | [44] 0.97 | [45] 0.978 | [47] 0.974 | [54] 0.973 | [56] 0.964 | [58] 0.985 | [64] 0.973 | [70] 0.967 | [72] 0.973 | [73] 0.976 | [75] 0.961 | [77] 0.977 | [78] 0.976 | [80] 0.98 | [85] 0.965 | [89] 0.968 | [91] 0.969 | [92] 0.972 | [93] 0.978 | [94] 0.975 | [95] 0.977

C/C(=C\c1ccc2c(c1)OCO2)[N+](=O)[O-]
active: [27] 0.0944 | [28] 0.089 | [29] 0.0821 | [30] 0.0972 | [31] 0.096 | [32] 0.103 | [33] 0.108 | [3] 0.101 | [34] 0.107 | [35] 0.121 | [36] 0.0871 | [37] 0.302 | [38] 0.1 | [39] 0.112 | [40] 0.0948 | [41] 0.0987 | [42] 0.0948 | [43] 0.0975 | [44] 0.0944 | [45] 0.123 | [46] 0.0927 | [47] 0.108 | [48] 0.0949 | [49] 0.11 | [50] 0.0972 | [6] 0.107 | [51] 0.113 | [52] 0.12 | [53] 0.00121 | [54] 0.108 | [55] 0.107 | [56] 0.124 | [57] 0.084 | [58] 0.0841 | [59] 0.0942 | [60] 0.105 | [61] 0.106 | [62] 0.0865 | [63] 0.0966 | [64] 0.0838 | [65] 0.107 | [66] 0.126 | [67] 0.0901 | [68] -0.000823 | [69] 0.0897 | [70] 0.0887 | [71] 0.0868 | [72] 0.0888 | [73] 0.0816 | [74] 0.0897 | [75] 0.0823 | [76] 0.114 | [77] 0.091 | [78] 0.0831 | [79] 0.0968 | [80] 0.0833 | [81] 0.0926 | [82] 0.0859 | [83] 0.11 | [84] 0.108 | [85] 0.0841 | [86] 0.0922 | [87] 0.101 | [88] 0.0962 | [89] 0.0837 | [90] 0.128 | [91] 0.0836 | [92] 0.0862 | [93] 0.142 | [94] 0.0961 | [95] 0.0923
